Sampled rows, rich in hits. Any-hit rate of the full collection: about 6.9%.
Vif-A3G inh – qHTS for Inhibitors of Vif-A3G Interactions: qHTS; DNA dC->dU-editing enzyme APOBEC-3G (Homo sapiens), Q9HC16; HeLa A3G-eYFP + Vif (tagged APOBEC3G with the HIV-1 protein that degrades it), YFP fluorescence, overnight; Potency, µM (highest dose often 46.1 µM), for the others: at the top dose activity, negative = active, usual class: inhibitors; 410,000 compounds, 0.076% hits; note: potency is the fitted concentration of half-maximal effect; % is set by controls: 0 for no effect and ±100 for the full control effect; nearly all actives have a fitted effect of over 60% in size
Target sequence (Q9HC16 whole entry, looked up): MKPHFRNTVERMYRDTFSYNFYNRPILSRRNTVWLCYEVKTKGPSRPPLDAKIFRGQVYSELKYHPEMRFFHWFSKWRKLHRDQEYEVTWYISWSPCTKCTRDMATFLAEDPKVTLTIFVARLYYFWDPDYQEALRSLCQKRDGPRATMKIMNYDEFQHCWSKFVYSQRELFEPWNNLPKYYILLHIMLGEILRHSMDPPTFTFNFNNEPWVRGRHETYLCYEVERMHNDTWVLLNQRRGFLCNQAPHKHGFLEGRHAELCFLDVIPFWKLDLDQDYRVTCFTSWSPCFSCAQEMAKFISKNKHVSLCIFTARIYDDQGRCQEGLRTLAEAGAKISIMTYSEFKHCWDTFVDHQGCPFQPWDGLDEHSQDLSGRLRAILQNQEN
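Read-out is eYFP fluorescence (Ex 488/Em 500-530) from Vif-expressing HeLa A3G-eYFP cells; more signal means A3G escaped Vif-mediated degradation. Cells plated overnight, compound pinned in, incubated overnight at 37 deg C.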
SW480 rerep – A quantitative high throughput screen for small molecules that induce DNA re-replication in SW480 colon adenocarcinoma cells. SW480 DNA re-replication, Hoechst DNA content imaging, 48 h. Potency, µM (highest dose often 46.1 µM), for inactives: top-dose re-replication activation, most hits filed as activators. 340,000 compounds, 1.8% hits; note: potency is the fitted concentration of half-maximal effect; % of control where 0% means no effect; nearly all actives have a fitted effect of over 55% in size
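Treated cells incubate 48 hr (37 C, 5% CO2), are stained 40 min with Hoechst, and nuclear fluorescence is enumerated; a rise in nuclei with high DNA signal marks re-replication.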
Vif-A3F inh – qHTS for Inhibitors of Vif-A3F Interactions: qHTS | HeLa A3F-eYFP + Vif (tagged APOBEC3F with the HIV-1 protein that degrades it), YFP fluorescence increase | Potency, µM (series often up to 46.1 µM), without a hit: top-dose activity, negative = active | 390,000 compounds, 0.2% hits | AID 602313, 2012; note: potency is the fitted concentration of half-maximal effect; % of control where 0% means no effect; nearly all actives have a fitted effect of over 65% in size
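Fluorescence increase (Ex 488/Em 500-530) after overnight compound treatment at 37 deg C flags inhibition of Vif-driven A3F-eYFP loss in stable HeLa A3F-eYFP/Vif cells seeded overnight beforehand.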
MCF10A rerep – A quantitative high throughput screen for small molecules that induce DNA re-replication in MCF 10a normal breast cells; MCF 10A DNA re-replication, Hoechst nuclear intensity, 48 h; Potency, µM (doses to about 46.1 µM), for the others: at the highest dose activity, positive = re-replication, hits mostly activators; 350,000 compounds, 2.9% hits; AID 624296, 2012; note: potency is the fitted concentration of half-maximal effect; % of control where 0% means no effect; nearly all actives have a fitted effect of over 50% in size
Giardia killer – Small Molecules that selectively kill Giardia lamblia: qHTS. 340,000 compounds, 0.15% hits. Giardia lamblia trophozoite viability. activity change, % at 7.66 µM, hits read low; in the data active = activity change below about -80%; inconclusive = between about -30% and that limit;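 note: parasites exposed to compound for two days anaerobically before the ATP read; % is set by controls: 0 for no effect and ±100 for the full control effect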
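Each well holds 100 Giardia trophozoites and compound. After two days (48 hrs) at 37 deg C in anaerobic conditions, ATP is quantified by luminescence.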
IL1B secr inh – qHTS for Inhibitors of Inflammasome Signaling: IL-1-beta AlphaLISA Primary Screen; 360,000 compounds, 4.7% hits; activity change, % at 57.5 µM; AID 743279, 2014; THP-1 LPS/ATP IL-1B secretion, AlphaLISA, 16 h; stronger effect = lower value; in the data active = activity change below about -50%; inconclusive = mostly about -30% to -49%; note: % is set by controls: 0 for no effect and ±100 for the full control effect
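THP-1 cells pretreated 1 hr with compounds (up to 57.5 uM final), then stimulated with LPS (250 ng/mL final) plus ATP (1.25 mM final); secreted IL-1B measured by AlphaLISA after 16 hr, decreased signal indicating inhibition.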
* hit, by the source's call; ? = inconclusive; . = not tested or not shown. Unless noted, calls come from the whole dose curve; as a rule, active = well fitted curve in the direction sought with a large enough effect; inconclusive = small, poorly fitted or top-dose-only effect, or another doubt; inactive = no such curve, though single readings can be large; an effect the other way counts as inactive or inconclusive.

SMILES	Vif-A3G inh	SW480 rerep	Vif-A3F inh	MCF10A rerep	Giardia killer	IL1B secr inh
CC1=NN(C(=O)c2ccc(Cn3cc(Br)c([N+](=O)[O-])n3)o2)C(O)(C(F)(F)F)C1 (centres undefined)	2%	10µM*	-5%	-2%	-13	-10
Cc1ccc(CNC(=O)C2CCN(c3nn4cc(-c5ccc(F)cc5)nc4s3)CC2)cc1	1%	.	1%	.	.	.
COc1cccc(OC)c1OCCCNC1CCCC1	7%	6.5µM*	5%	-3%	15	-4
O=S(=O)(Nc1cccc2ccccc12)N1CCCC1	-1%	5%	-21%	8.2µM*	-2	4
O=c1oc2ccccc2cc1-c1cn2cc(Cc3ccc(Br)cc3)sc2n1	-20%	.	-23%	.	.	.
COc1ccc(-c2cc(-c3ccc(C)cc3)nc3c2COc2ccccc2-3)cc1	0%	.	-3%	.	.	.
CCCCNc1c(-c2cccc(-c3ccc(OC)cc3)c2)nc2ccc(C)cn12	-30%	?	8%	4.1µM*	-5	-100*
O=C(OCC(=O)N1CCN(C(=O)c2ccco2)CC1)c1cc(-c2ccccc2)nc2ccccc12	-12%	7%	0%	?	-10	-70*
O=[N+]([O-])c1ccc(NCc2ccc(Cl)cc2)nc1	0%	-8%	-7%	4%	-18	-78*
Cc1ccc(NC(=O)c2c(C)nn(-c3ccccc3)c2-n2cccc2)c(Cl)c1	1%	.	-7%	.	.	.
CCOc1ccc(Cl)cc1S(=O)(=O)n1cnc2ccccc21	?	1%	-3%	7.9µM*	-4	16
COC(=O)c1sccc1NC(=S)Nc1cc(C)cc(C)c1	1%	-5%	25µM*	-2%	-15	16
CC(C)c1nnc(NC(=O)c2nc(SCc3ccc(F)cc3)ncc2Cl)s1	-4%	.	2%	.	.	.
COc1ccc(C(NC(=O)C2CCN(CCOc3ccc(Cl)cc3Cl)CC2)c2ccccn2)cc1 (centres undefined)	-10%	.	.	.	.	-56*
CCOC(=O)C1=C(c2ccccc2)N=c2s/c(=C\c3ccc(O)cc3)c(=O)n2C1c1cccs1 (centres undefined)	-25%	?	?	?	2	-78*
CC(C)(C)c1csc(NC(=O)c2c(F)c(F)c(F)c(F)c2F)n1	-4%	0%	-13%	?	16	-55*
COc1ccccc1N1CCN(CCCNC(=O)c2cnn(-c3ccccc3)c2C2CCN(C(=O)OC(C)(C)C)CC2)CC1	1%	.	-4%	.	.	.
COc1ccc(NC(=O)CSc2nc3ccccc3nc2N2CCCC2)cc1Cl	-1%	9%	1%	23µM*	5	-28
Cc1ccc(CC2(OCCN(C)C)CCC(C(C)(C)C)CC2)cc1 (centres undefined)	-5%	24%	3%	?	-2	-99*
NC(c1csc(NC(=O)Nc2cccc(Cl)c2)n1)C1CCCCC1 (centres undefined)	3%	.	.	.	.	-96*
CCc1ccc(NC(=O)CSc2ccc(-c3ccccn3)nn2)cc1	-2%	12%	?	12µM*	26	265
Cc1ccc2c(CNCCc3ccccc3)c(C(=O)O)n(Cc3ccccc3C)c2c1	-3%	.	-8%	.	.	.
CCc1c(C)c2c(C)nn(-c3ccccc3)c2oc1=O	3%	-6%	-1%	1%	-15	35
O=C(CSc1nnc(-c2ccccc2Br)o1)N1CCc2ccccc2C1	-4%	15%	0%	-2%	12	-60*
CCC(=O)Nc1cccc(C(=O)/C=C/c2cc(Br)ccc2OC)c1	-27%	3.7µM*	-1%	2.9µM*	-19	-105*
SMILES	Vif-A3G inh	SW480 rerep	Vif-A3F inh	MCF10A rerep	Giardia killer	IL1B secr inh
Cc1ccc(CCNS(=O)(=O)c2c(C)nc3sc(C)c(C)n3c2=O)cc1	0%	.	-12%	.	.	.
O=C(c1ccc2c(c1)N(Cc1ccc(F)cc1)C(=O)c1ccccc1S2(=O)=O)N1CCCCCC1	1%	.	-3%	.	.	.
Cc1ccc(C)c(NC(=O)c2cc(S(=O)(=O)NCCC3=CCCCC3)ccc2F)c1	6%	.	0%	.	.	.
CC(C)c1ccc(CNc2n[nH]c(-c3ccco3)n2)cc1	1%	.	-14%	.	.	.
O=C(CNC(=O)c1cccs1)c1ccc(Cl)cc1	-1%	1%	-18%	-10%	7	-10
CCOC(=O)c1ccc(NC2SC(=O)N(Cc3cccc(C(=O)O)c3)C2=O)cc1 (centres undefined)	2%	.	0%	.	.	.
CCCn1c(=O)c2sccc2n2c(CCCC(=O)Nc3ccc(Oc4ccccc4)cc3)nnc12	2%	.	4%	.	.	.
CCOc1cc(CNCCO)cc(Br)c1OCc1ccc(Cl)cc1Cl	-11%	?	3%	?	19	-101*
CCCCc1c(CCC)c(=N)c2ccccc2n1C	0%	12%	0%	?	7	-77*
Cc1ccc(-c2[nH]ncc2CNC(C)c2ccccc2)cc1 (centres undefined)	3%	.	.	.	14	.
CC(=O)c1cccc(NC(=O)Nc2nnc(N3CCCC3)s2)c1	3%	.	3%	.	.	.
CCOC(=O)N1CCN([N+]([O-])=NOc2cc(O/N=[N+](\[O-])N(CC)CC)c([N+](=O)[O-])cc2[N+](=O)[O-])CC1	3%	.	.	.	-21	.
O=S(=O)(Nc1ccc2c(c1)nc1n2CCN(Cc2ccccc2)C1)c1ccccc1	4%	7%	-3%	26%	1	-1
COc1ccc2oc(C(=O)c3ccccc3)c(NC(=O)CN3CCN(C)CC3)c2c1	0%	-1%	-10%	4%	-9	-18
Fc1ccc(Nc2cccc3nccnc23)cc1	-4%	-8%	-17%	-2%	19	17
COc1ccc(-n2c(=O)c3ccccc3c3ccccc3c2=O)cc1	-2%	1%	4%	0%	10	8
CCCS(=O)(=O)N1CCC(C(=O)N2CCC(Cc3ccccc3)CC2)CC1	2%	1%	-6%	-5%	?	-18
CCOC(=O)CSC1=C(C#N)C(c2ccc(C)cc2)C2=C(CCCC2=O)N1 (centres undefined)	0%	13%	-4%	?	-17	30

Compound activity (PubChem)
